The source of these data is ChEMBL document CHEMBL2218924, “A broad activity screen in support of a chemogenomic map for kinase signalling research and drug discovery” (Biochem J, 2013).

For test [1], the target named is T1, Serine/threonine-protein kinase TAO3 (Homo sapiens) (UniProt Q9H2K8).
T1 sequence (whole entry): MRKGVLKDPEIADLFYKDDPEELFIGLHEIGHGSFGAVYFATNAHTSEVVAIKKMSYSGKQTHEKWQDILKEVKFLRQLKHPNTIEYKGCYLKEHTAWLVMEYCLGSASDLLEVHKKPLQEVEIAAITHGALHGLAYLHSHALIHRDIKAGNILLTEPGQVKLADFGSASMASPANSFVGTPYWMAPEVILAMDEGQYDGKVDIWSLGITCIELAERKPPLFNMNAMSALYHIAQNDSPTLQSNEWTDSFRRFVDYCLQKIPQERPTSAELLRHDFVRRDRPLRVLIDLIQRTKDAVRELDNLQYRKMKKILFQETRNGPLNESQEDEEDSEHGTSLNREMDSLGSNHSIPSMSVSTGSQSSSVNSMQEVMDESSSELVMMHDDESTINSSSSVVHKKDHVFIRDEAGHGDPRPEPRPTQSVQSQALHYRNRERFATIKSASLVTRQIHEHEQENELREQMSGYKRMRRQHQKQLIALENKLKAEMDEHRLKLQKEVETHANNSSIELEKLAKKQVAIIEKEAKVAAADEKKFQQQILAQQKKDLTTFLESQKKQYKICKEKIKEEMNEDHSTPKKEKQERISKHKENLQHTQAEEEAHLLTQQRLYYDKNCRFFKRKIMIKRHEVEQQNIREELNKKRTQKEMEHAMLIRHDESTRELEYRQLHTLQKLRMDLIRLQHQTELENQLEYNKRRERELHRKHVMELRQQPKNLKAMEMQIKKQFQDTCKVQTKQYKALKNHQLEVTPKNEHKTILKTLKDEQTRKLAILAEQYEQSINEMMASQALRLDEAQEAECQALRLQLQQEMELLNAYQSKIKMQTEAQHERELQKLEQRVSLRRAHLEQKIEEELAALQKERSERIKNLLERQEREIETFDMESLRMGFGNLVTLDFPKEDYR
As to conditions: at 10 µM.

In test [2] the target is T2, Serine/threonine-protein kinase TBK1 (Homo sapiens) (UniProt Q9UHD2).
T2 sequence (whole entry): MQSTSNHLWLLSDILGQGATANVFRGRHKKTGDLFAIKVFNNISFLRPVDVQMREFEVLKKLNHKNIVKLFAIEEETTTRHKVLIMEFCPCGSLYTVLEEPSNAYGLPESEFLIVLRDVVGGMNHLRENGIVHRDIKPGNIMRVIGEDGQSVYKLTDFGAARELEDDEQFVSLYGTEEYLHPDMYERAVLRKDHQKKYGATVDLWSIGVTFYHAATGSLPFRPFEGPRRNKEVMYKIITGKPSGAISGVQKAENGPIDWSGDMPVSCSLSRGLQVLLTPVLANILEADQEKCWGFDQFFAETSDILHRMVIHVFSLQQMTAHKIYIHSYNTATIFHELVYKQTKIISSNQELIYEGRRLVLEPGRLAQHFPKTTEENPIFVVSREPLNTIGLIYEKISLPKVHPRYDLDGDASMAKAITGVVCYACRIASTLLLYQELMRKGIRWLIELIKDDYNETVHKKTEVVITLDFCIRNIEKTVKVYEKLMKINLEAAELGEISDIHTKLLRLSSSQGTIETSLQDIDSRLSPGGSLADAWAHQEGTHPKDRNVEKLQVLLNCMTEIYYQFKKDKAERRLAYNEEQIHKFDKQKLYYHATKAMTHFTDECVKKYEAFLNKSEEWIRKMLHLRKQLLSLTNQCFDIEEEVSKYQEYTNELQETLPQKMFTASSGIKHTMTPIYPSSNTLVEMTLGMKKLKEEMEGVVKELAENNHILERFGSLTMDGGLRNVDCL
Particulars: at 1 µM.

The target of test [3] is T2, Serine/threonine-protein kinase TBK1 (Homo sapiens). Particulars: at 10 µM.
In test [4] the target is T3, TGF-beta receptor type-1 (Homo sapiens) (UniProt P36897).
T3 sequence (whole entry): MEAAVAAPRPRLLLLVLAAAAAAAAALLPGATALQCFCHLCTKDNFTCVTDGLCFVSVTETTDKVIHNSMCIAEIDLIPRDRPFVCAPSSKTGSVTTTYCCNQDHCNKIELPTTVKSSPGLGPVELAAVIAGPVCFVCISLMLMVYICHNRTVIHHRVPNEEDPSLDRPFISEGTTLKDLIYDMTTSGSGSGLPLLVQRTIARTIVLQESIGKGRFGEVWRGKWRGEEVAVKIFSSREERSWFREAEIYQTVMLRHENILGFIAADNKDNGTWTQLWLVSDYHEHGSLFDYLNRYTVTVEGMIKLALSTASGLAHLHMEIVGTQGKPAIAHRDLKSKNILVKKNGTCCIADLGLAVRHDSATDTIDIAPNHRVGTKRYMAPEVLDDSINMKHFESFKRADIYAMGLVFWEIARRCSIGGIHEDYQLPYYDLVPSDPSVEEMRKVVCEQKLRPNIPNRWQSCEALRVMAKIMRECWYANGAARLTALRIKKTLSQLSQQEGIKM
As to conditions: at 1 µM.

Test [5] has as its target T3, TGF-beta receptor type-1 (Homo sapiens). Particulars: at 10 µM.
Test [6] has as its target T4, Inhibitor of nuclear factor kappa-B kinase subunit alpha (Homo sapiens) (UniProt O15111).
T4 sequence (whole entry): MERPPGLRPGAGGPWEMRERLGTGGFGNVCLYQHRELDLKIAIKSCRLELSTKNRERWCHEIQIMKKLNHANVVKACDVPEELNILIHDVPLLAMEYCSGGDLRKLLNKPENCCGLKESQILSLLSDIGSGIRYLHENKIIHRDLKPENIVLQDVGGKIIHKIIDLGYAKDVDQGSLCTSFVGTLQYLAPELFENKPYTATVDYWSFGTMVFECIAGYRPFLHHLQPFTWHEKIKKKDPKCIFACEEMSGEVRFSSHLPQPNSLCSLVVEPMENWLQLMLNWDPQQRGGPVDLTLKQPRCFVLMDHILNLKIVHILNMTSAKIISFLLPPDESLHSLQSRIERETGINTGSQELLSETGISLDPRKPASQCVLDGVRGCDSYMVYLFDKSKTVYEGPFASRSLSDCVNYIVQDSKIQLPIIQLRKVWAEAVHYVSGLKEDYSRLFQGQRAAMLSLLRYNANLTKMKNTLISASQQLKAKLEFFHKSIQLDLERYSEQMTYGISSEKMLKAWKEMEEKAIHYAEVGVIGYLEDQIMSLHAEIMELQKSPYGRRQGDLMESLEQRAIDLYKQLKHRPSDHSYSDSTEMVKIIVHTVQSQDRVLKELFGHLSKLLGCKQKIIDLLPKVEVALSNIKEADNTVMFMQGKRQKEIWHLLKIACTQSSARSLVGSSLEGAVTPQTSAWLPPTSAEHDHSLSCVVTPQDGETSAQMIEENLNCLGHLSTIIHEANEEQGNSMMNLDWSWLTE
Particulars: at 10 µM.

Test [7] addresses T5, Inhibitor of nuclear factor kappa-B kinase subunit beta (Homo sapiens) (UniProt O14920).
T5 sequence (whole entry): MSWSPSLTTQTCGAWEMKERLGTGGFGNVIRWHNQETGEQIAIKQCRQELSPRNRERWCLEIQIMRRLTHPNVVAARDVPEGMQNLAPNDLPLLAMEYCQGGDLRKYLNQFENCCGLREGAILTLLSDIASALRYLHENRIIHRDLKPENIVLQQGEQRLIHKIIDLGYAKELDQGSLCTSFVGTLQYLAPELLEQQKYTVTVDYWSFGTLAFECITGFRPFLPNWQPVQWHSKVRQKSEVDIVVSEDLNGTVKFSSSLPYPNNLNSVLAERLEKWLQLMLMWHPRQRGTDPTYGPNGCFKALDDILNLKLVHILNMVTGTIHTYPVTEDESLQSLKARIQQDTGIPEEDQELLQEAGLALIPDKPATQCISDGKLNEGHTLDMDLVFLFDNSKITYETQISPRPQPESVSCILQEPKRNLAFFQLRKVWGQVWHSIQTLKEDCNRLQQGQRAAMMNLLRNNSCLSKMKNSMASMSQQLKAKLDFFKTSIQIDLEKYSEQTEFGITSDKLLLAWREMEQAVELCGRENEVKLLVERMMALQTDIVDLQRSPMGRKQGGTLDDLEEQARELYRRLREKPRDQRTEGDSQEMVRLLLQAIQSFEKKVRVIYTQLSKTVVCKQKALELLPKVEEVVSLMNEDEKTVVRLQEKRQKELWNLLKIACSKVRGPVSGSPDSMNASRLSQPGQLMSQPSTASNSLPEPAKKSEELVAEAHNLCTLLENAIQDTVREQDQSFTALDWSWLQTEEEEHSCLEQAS
As to conditions: at 1 µM.

For test [8], the target named is T5, Inhibitor of nuclear factor kappa-B kinase subunit beta (Homo sapiens). As to conditions: at 10 µM.
The target in test [9] is Insulin receptor (Homo sapiens) (UniProt P06213). As to conditions: at 1 µM.
Sequence of Insulin receptor (Homo sapiens) (P06213 28-758 limits assumed): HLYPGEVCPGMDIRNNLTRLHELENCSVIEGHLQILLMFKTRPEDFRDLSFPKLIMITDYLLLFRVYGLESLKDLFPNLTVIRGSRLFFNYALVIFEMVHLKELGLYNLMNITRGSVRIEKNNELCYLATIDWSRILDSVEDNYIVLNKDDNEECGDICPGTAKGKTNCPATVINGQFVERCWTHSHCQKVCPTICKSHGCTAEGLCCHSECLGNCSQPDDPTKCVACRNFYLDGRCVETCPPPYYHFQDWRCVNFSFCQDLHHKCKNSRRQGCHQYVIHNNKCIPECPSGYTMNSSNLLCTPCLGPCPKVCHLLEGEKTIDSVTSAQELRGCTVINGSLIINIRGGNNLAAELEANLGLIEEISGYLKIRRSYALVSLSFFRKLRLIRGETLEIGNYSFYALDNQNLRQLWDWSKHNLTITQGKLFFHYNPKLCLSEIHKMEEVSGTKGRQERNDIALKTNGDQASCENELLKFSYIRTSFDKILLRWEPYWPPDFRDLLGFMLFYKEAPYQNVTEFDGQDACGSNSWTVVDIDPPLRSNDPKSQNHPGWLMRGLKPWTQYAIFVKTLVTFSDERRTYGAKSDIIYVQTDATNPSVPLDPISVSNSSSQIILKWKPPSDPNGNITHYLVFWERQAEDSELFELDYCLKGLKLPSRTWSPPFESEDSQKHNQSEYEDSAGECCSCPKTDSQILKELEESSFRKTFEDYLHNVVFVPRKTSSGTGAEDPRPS
Sequence of Insulin receptor (Homo sapiens) (P06213 763-1382 limits assumed): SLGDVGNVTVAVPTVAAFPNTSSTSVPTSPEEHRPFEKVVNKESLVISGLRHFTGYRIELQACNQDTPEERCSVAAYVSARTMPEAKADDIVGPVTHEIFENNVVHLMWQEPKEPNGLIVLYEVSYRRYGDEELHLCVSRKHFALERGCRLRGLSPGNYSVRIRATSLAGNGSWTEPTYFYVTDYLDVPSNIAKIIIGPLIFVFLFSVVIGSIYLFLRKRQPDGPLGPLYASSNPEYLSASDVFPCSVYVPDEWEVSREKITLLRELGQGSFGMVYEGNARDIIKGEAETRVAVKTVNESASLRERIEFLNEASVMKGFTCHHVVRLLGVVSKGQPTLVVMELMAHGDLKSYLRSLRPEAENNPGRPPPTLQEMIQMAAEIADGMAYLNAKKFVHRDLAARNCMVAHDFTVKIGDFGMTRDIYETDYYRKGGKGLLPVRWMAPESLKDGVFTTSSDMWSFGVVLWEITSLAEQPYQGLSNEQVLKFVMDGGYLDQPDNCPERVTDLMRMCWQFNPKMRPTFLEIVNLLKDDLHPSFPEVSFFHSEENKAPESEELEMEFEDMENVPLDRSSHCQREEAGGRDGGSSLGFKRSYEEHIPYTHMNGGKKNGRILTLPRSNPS

The term residual activity denotes what remains of the control signal, in per cent. In the case of `O=C1Nc2ccc(Cl)cc2/C1=C/c1cc(Cl)c(O)c(Cl)c1`, the residual activity in test [1] turned out to be 52%; in test [2], 59%; in [3], 38%; in test [4], 79%; in [5], 42%; in [6] it was 88%. In addition, the residual activity worked out at 100% in test [7], 67% in test [8] and 96% in [9].
